# Compound activity: PubChem, several laboratories
# MsrA inh = inhibits bovine methionine sulfoxide reductase A; purified bovine MsrA, absorbance read-out; inhibition, % at 15.5 µM; actives 0.75% (n = 360,000); AID 651718;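 note: 0% = vehicle wells with enzyme and 100% = reference inhibitor wells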
# ABCB6 inh 2 = human ABCB6 transporter inhibition; Q9NP58; K562-ABCB6 porphyrin accumulation, flow cytometry, 1 h; hits give low values; fluorescence ratio to DMSO, % at 10 µM; actives 0.19% (n = 360,000);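 active = fluorescence ratio to DMSO below 75%, the collection mean minus 3 SD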;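 note: signal is porphyrin accumulated inside mitochondria; 100% equals median channel fluorescence of DMSO control wells; lower ratio means ABCB6 inhibition with less porphyrin fluorescence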
# SMARCA2 activ = increases SMARCA2 function in MMTV reporter cells | MG213 cells, MMTV-luciferase reporter, dexamethasone, overnight | activation, % at 9.1 µM | actives 1% (n = 370,000) | AID 652017; in the data active = activation above about 7.8%;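 note: 0% = vehicle wells and 100% = reference activator wells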
# bovine MsrA act = bovine methionine sulfoxide reductase A activation. purified bovine MsrA, absorbance read-out. activation, % at 10.6 µM. actives 0.3% (n = 360,000). AID 602163; in the data active = activation above about 7.5%;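 note: 0% = vehicle and 100% = reference activator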
# MsrA inh confirm = confirmation of bovine MsrA inhibitors | shares compounds with MsrA inh | purified bovine MsrA, absorbance read-out | inhibition, % at 15.5 µM | actives 41% (n = 2,300);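 note: coupled to thioredoxin reductase with NADPH and selenocystamine and DMSO as substrate; 0% = vehicle only and 100% = full effect of reference inhibitor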
# Active calls of the source: *; · = no result shown. Compounds with a hit are over-represented: about 2.1% of the library has one in this group of screens. Cut-off read from the data, not from the text of the source, unless noted: active = inhibition above about 4.5%; inactive = the rest.
SMILES,MsrA inh,ABCB6 inh 2,SMARCA2 activ,bovine MsrA act,MsrA inh confirm
O=C(N/N=C/C=C\c1cccc([N+](=O)[O-])c1)c1ccccn1,-0.6,108.0,3.3,-3.0,·
N#Cc1c(/N=C/c2ccc(-c3ccc(C(=O)O)c(Cl)c3)o2)sc2c1CCCC2,7.0*,98.0,-0.9,-3.2,4.0
COc1cc(C)nc(N(Cc2ccccc2)S(=O)(=O)c2ccccc2)n1,5.6*,93.0,-0.2,-12.6,1.1
CN(C)S(=O)(=O)c1ccc(Cl)c(NC(=O)COC(=O)CNC(=O)c2ccco2)c1,0.9,101.0,0.6,-10.0,·
COC(=O)C1CN(Cc2ccc(Cl)cc2)CCS(=O)(=O)N1Cc1cn(Cc2ccc(Cl)cc2)nn1 (centres undefined),·,·,0.7,·,·
Cn1c(C(=O)O)cc2c(=O)n3ccccc3nc21,5.3*,99.0,-0.2,-8.0,2.3
C/C(=N/N=C1/NC(=O)CC(C(=O)O)S1)c1ccccc1 (centres undefined),1.0,101.0,0.4,3.2,·
Cc1cc(C(=O)N/N=C/C=C/c2ccccc2)n[nH]1,5.8*,101.0,-3.6,-7.1,5.1*
COc1cccc(/C=C2/SC(=O)N(CC(=O)N3CCc4ccccc4C3)C2=O)c1OCC(=O)O,4.8*,92.0,-0.4,-6.5,4.4
COc1ccc2c(c1)-c1c(sn(-c3ccccc3)c1=S)C(C)(C)N2,4.7*,96.0,-3.2,-5.9,0.7
NS(=O)(=O)c1ccc(Nc2ccccc2)c([N+](=O)[O-])c1,4.9*,98.0,-1.6,-11.2,3.0
COc1ccc(N2CCN(CCNS(=O)(=O)c3cccs3)CC2)cc1,·,·,-2.9,·,·
O=C1c2cccc3c([N+](=O)[O-])ccc(c23)C(=O)N1O,1.6,153.0,6.5,-4.9,·
C/C(=N\Nc1ccc(C#N)cc1[N+](=O)[O-])c1ccc(O)cc1,16.4*,96.0,-3.8,-3.5,16.8*
CC(=O)Cc1nsc(NC(=O)c2ccc(F)cc2)n1,-0.5,101.0,-4.0,-3.4,·
Cc1ccc(C)c(S(=O)(=O)N/N=C/c2ccc(N(C)C)cc2)c1,5.4*,98.0,-2.1,-1.0,1.9
CCN(C(=O)CCS(=O)(=O)c1ccc(Br)cc1)c1ccc2c(c1)OCO2,14.2*,103.0,1.4,-1.7,7.3*
COc1ccc(C(=O)/C=C(\Nc2ccc(Br)c(C)c2)c2ccc(OC)cc2OC)c(OC)c1,·,·,2.0,·,·
C/C(=N\Nc1ccc(S(N)(=O)=O)cc1[N+](=O)[O-])c1ccccc1O,9.9*,97.0,-1.7,-15.0,4.7*
O=C(COc1ccccc1)Nc1ccc2oc(=O)ccc2c1,-0.8,106.0,0.0,-2.2,·
COC(=O)c1ccccc1NC1=C/C(=N\S(=O)(=O)c2ccc(C(=O)O)cc2)c2ccccc2C1=O,·,100.0,·,-2.7,·
CCCC1=[N+](CC(=O)c2ccccc2)CCn2c(C)ccc21,5.2*,100.0,-4.2,-1.6,4.6*
CC1(C(=O)NS(=O)(=O)c2ccccc2)CCN1C(=O)Cc1ccccc1 (centres undefined),1.6,98.0,-1.5,-9.8,·
Cc1ccc(/C=C/C(=O)OCC(=O)NC(C)c2ccccc2)o1 (centres undefined),6.5*,90.0,-3.5,-3.0,2.8
O=C(CSc1nnc(-c2ccncc2)n1Cc1ccccc1)NC1CCCc2ccccc21 (centres undefined),1.9,98.0,-0.8,-4.6,·
SMILES,MsrA inh,ABCB6 inh 2,SMARCA2 activ,bovine MsrA act,MsrA inh confirm
CN1c2ccsc2C(O)=C(C(=S)Nc2ccc(F)c(Cl)c2)S1(=O)=O,6.5*,103.0,-4.8,-12.7,5.1*
Cc1ccc(C)n1-n1c(C)nc2scc(-c3ccccc3)c2c1=O,26.9*,90.0,-1.6,-3.7,25.8*
O=[N+]([O-])c1ccc(Nc2ccccn2)c([N+](=O)[O-])c1,5.3*,100.0,0.4,-13.4,3.6
COC1C(OC(=O)/C=C/C=C/C=C/C=C/C(=O)O)CCC2(CO2)C1C1(C)OC1CC=C(C)C (centres undefined) (tested in a mixture with another compound),8.8*,101.0,-0.5,-5.1,11.8*
C[C@H](O)[C@@H]1C(=O)N2CCc3c([nH]c4c(-c5ccc6c(c5)OCO6)cccc34)[C@@H]2C[C@@H]1N(C)C(=O)OCc1ccccc1,·,·,-4.0,·,·
NS(=O)(=O)c1cc(C(=O)OCC(=O)Nc2ccc(Cl)cc2[N+](=O)[O-])ccc1Cl,-0.3,108.0,-1.4,-12.2,·
N#Cc1ccccc1NC(=O)c1ccc2c(Cl)c3c(nc2c1)CCCC3,-0.1,94.0,4.4,-10.3,·
COc1ccc(N2CCN(C(=O)C3CCN(S(=O)(=O)c4ccc(F)cc4)CC3)CC2)cc1,-0.3,98.0,-3.8,-7.0,·
COc1ccc(N/N=C(\C=N\O)C(=O)c2ccc(OC)cc2)cc1,10.7*,94.0,-0.2,-6.3,5.0*
C[C@H](CO)N1C[C@H](C)[C@H](CN(C)C(=O)Nc2ccc(N3CCCCC3)cc2)OCc2cnnn2CCCC1=O,-0.4,·,-1.4,·,·
Cc1ccc2nc(NC(=O)c3cccs3)sc2c1,1.0,94.0,-2.7,-4.4,·
COC(=O)c1cc(-c2ccc(C(C)(C)C)cc2)c(=O)n2c1CCC2,·,·,-0.9,·,·
CC(C)n1nnnc1C1(C)CCCCC(=O)N1Cc1cccc(C(F)(F)F)c1 (centres undefined),·,·,6.3,·,·
O=C1c2cc([N+](=O)[O-])ccc2-c2cc(Br)c(N=C(NO)C(F)(F)F)cc21,0.2,109.0,-2.7,1.4,·
O=C(COC(=O)Cc1ccccc1F)Nc1ccc2c(c1)OCO2,-1.7,95.0,-0.7,-5.1,·
CC(c1nccs1)N(C)c1nc2nonc2nc1N(C)C (centres undefined),4.9*,96.0,-4.9,-10.1,2.2
CCOc1ccc(N(C)S(=O)(=O)c2cc(-c3cc(C)no3)ccc2OC)cc1,0.6,91.0,-4.6,-2.5,·
O=C(NCCN1C(=O)C2C3C=CC(C3)C2C1=O)c1cc(F)cc(F)c1 (centres undefined),·,·,-3.6,·,·
O=C(NC1CCCCN(Cc2cccc(Cl)c2)C1=O)c1cccc(C(F)(F)F)c1 (centres undefined),·,·,-3.4,·,·
COc1cc2ccccc2cc1C(=O)NC1CCCC1,0.3,105.0,3.7,1.0,·
CCn1cc(/C=C(\NC(=O)c2cc(OC)c(OC)c(OC)c2)C(=O)NCCN2CCOCC2)c2ccccc21,1.8,166.0,-0.9,-4.4,·
Oc1ccc(C(=Nc2ccccc2)c2ccccc2)c(O)c1,5.3*,97.0,-2.3,-5.1,0.6
CCCCCCCCN1C(=O)[C@@H](CC(=O)N2CCCC2)C[C@@]2(C(=O)OC)C1=C[C@H](COCc1ccccc1)O[C@@H]2C,·,·,-5.4,·,·
c1ccc(CNc2nc(-c3cccnc3)nc3ccccc23)cc1,0.7,96.0,-1.3,-2.5,·
O=C(NCC1CC1)c1cc([N+](=O)[O-])cc([N+](=O)[O-])c1,8.5*,99.0,-2.5,3.6,7.1*
CC(=O)Nc1cc2c(cc1Cl)-c1ccccc1C2,-0.4,97.0,3.9,-0.8,·
Cc1noc(C)c1COc1ccccc1C(=O)NCCc1ccc(Cl)cc1,-1.9,94.0,0.5,-4.3,·
CN(Cc1ccccc1)S(=O)(=O)c1cccc(C(=O)OCc2ccccc2)c1,·,·,-0.9,·,·
CCC(=O)N/N=C/c1ccc(-c2ccc(Cl)cc2)o1,4.8*,96.0,-0.6,-3.6,4.2
COC(=O)C[C@@H]1CC[C@H]2[C@H](COc3ccc(NC(=O)c4ccc(OC)cc4)cc3C(=O)N2C)O1,·,·,-2.1,·,·
